Measurements as given in PubChem BioAssay (Tox21).
Several values for one entry are separate records, joined by “and”; a condition that tells them apart may be missing. Equal values may be shown once. The source holds several records for some structures; these can differ, active in one and inactive in another. Activity calls are given as the source filed them. Entries that show only a call come without a potency. Unless noted, calls follow the shape of the dose curve; as a rule, active = well fitted curve in the direction sought with a large enough effect in the repeat runs; inconclusive = weak or mixed curves; inactive = no such curve, though single readings can be large; an effect the other way counts as inactive or inconclusive.

Assays:
[1] = qHTS assay to identify small molecule antagonists of the thyroid receptor (TR) signaling pathway - cell viability counter screen (AID 743064); also: nearly all actives have a fitted effect of over 50% in size; also: potency is read from the fitted curve at half-maximal effect
How it was run: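 Viability of T3-stimulated (1 nM final) GH3.TRE-Luc cells is measured by CellTiter-Fluor fluorescence after 23.5 h compound exposure at 37 °C plus 30 min reagent incubation.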

[2] = system: thyroid hormone receptor (rat, GH3 cells); assay: qHTS assay to identify small molecule agonists of the thyroid receptor (TR) signaling pathway (AID 743066; calls by dose curve)
[3] = target: Estrogen receptor (Homo sapiens) (UniProt P03372); assay: qHTS assay to identify small molecule antagonists of the estrogen receptor alpha (ER-alpha) signaling pathway (AID 743069; active = well fitted curve in the direction sought with a large enough effect in the signal ratio in the repeat runs, not every such curve was filed as active; inconclusive = weak or mixed curves, or effect the other way; inactive = no such curve, though single readings can be large or run the other way; the % refers to the signal ratio)
Chain of Estrogen receptor (Homo sapiens) (P03372 whole entry, looked up): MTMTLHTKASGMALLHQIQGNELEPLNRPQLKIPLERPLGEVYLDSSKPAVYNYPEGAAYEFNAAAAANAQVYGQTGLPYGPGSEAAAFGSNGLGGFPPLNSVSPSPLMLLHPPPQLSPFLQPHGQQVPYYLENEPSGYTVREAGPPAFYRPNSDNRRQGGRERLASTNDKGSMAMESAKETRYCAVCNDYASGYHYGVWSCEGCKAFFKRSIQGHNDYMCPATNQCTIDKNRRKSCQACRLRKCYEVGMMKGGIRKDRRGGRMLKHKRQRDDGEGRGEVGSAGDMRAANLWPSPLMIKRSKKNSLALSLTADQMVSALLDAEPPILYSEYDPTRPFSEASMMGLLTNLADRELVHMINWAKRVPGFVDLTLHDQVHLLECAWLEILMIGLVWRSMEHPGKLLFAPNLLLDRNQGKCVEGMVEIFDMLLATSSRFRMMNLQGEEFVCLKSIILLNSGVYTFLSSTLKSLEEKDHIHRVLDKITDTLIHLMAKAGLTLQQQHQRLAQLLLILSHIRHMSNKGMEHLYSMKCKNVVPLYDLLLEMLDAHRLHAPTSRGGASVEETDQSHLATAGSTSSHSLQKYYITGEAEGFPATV
How it was run: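 In this cell-based reporter format, GripTite HEK293 cells harbouring ER-alpha-UAS-bla were grown overnight with 2% charcoal-stripped FBS, dosed with DMSO-dissolved compounds, then challenged with 17beta-estradiol. After 18 hr at 37C, beta-lactamase activity was detected by FRET fluorescence.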

[4] = qHTS assay to identify small molecule antagonists of the estrogen receptor alpha (ER-alpha) signaling pathway - cell viability counter screen (AID 743074; calls by dose curve; also: nearly all actives have a fitted effect of over 45% in size)
[5] = target: Estrogen receptor (Homo sapiens) (UniProt P03372); assay: qHTS assay to identify small molecule agonists of the estrogen receptor alpha (ER-alpha) signaling pathway (AID 743075; calls by dose curve; also: potency is read from the fitted curve at half-maximal effect)
[6] = target: Estrogen receptor (Homo sapiens) (UniProt P03372); assay: qHTS assay to identify small molecule agonists of the estrogen receptor alpha (ER-alpha) signaling pathway using the BG1 cell line (AID 743079); also: nearly all actives have a fitted effect of over 20% in size; also: potency is read from the fitted curve at half-maximal effect
[7] = qHTS assay to identify small molecule antagonists of the estrogen receptor alpha (ER-alpha) signaling pathway using the BG1 cell line (AID 743080; calls by dose curve;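 also: BG1 cells stimulated with 17beta-estradiol alongside compound; nearly all actives have a fitted effect of over 25% in size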; also: potency is read from the fitted curve at half-maximal effect)
How it was run: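 BG1-Luc-4E2 cells (endogenous full-length ER-alpha, stable 4×ERE-luciferase) were starved 5 days in phenol-red-free medium with 10% charcoal-stripped FBS, plated 24 h, then given compound plus 17beta-estradiol for 21.5 h at 37 C; ONE-Glo luminescence read after 30 min.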

[8] = qHTS assay to identify small molecule antagonists of the estrogen receptor alpha (ER-alpha) signaling pathway using the BG1 cell line - cell viability counter screen (AID 743081);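 also: compound given together with 17beta-estradiol as the ER stimulus; series mostly up to about 70 µM; nearly all actives have a fitted effect of over 45% in size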
[9] = target: Aromatase (Homo sapiens) (UniProt P11511); assay: qHTS assay to identify aromatase inhibitors (AID 743083); also: nearly all actives have a fitted effect of over 55% in size; also: potency is read from the fitted curve at half-maximal effect
Chain of Aromatase (Homo sapiens) (P11511 whole entry, looked up): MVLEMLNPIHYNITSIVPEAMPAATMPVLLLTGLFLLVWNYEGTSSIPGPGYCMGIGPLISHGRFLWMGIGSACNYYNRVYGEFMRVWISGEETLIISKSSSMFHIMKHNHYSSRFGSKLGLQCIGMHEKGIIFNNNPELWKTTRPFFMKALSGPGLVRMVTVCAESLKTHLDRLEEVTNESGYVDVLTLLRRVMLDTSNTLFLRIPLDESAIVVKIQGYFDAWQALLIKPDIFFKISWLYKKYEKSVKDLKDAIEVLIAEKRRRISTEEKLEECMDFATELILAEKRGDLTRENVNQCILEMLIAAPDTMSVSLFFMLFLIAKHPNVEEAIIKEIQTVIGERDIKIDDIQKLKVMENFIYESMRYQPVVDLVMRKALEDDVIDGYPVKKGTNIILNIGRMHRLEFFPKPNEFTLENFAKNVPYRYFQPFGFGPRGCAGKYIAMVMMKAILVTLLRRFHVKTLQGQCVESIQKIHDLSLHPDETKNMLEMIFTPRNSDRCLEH

[10] = qHTS assay to identify aromatase inhibitors - cell viability counter screen (AID 743084);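 also: cells stimulated with testosterone during compound exposure; nearly all actives have a fitted effect of over 55% in size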; also: potency is read from the fitted curve at half-maximal effect
[11] = target: Aryl hydrocarbon receptor (Homo sapiens) (UniProt P35869); assay: qHTS assay to identify small molecule that activate the aryl hydrocarbon receptor (AhR) signaling pathway (AID 743085); also: nearly all actives have a fitted effect of over 15% in size; also: potency is read from the fitted curve at half-maximal effect;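 as to activation: HG2L7.5c1 human HepG2 liver cells with stably integrated DRE-driven firefly reporter; series mostly up to about 70 µM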
Chain of Aryl hydrocarbon receptor (Homo sapiens) (P35869 whole entry, looked up): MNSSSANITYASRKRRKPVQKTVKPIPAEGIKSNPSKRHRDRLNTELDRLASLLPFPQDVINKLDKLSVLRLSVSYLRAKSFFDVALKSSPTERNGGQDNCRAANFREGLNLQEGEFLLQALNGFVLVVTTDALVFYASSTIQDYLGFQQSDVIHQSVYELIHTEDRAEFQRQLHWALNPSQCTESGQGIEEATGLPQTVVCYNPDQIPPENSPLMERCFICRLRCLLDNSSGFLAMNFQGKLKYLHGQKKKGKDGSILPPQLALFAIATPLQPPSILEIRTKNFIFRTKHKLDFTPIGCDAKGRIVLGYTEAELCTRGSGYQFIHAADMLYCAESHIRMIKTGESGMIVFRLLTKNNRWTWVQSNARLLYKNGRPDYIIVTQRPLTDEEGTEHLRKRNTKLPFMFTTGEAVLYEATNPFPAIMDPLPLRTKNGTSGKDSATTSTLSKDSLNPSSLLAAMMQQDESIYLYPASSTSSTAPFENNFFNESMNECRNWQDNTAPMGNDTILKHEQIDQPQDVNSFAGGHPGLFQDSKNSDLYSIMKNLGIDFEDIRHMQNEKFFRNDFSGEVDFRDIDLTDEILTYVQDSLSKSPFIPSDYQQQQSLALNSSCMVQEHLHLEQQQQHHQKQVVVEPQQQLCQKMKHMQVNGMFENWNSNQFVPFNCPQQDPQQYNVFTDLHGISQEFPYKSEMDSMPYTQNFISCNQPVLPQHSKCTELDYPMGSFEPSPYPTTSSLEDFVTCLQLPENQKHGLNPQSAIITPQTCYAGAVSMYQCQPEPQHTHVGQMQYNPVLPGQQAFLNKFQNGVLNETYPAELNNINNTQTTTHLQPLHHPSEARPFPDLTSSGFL
How it was run: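 A multiplexed format paired cell viability (CellTiter-Fluor fluorescence) with AhR-dependent luciferase output (ONE-Glo luminescence) in the same wells of HepG2 DRE-luc cells after 24 h compound exposure at 37C.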

[12] = qHTS assay to identify small molecule that activate the aryl hydrocarbon receptor (AhR) signaling pathway - cell viability counter screen (AID 743086);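 also: HepG2 liver cells carrying the AhR DRE luciferase reporter; series mostly up to about 70 µM; nearly all actives have a fitted effect of over 45% in size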
How it was run: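 HepG2-AhR-luc (HG2L7.5c1) cells, 4000/well, treated 24 h at 37 C with compound; viability measured as CellTiter-Fluor fluorescence after 30 min in the same wells as the luciferase read.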

[13] = target: Peroxisome proliferator-activated receptor gamma (Homo sapiens) (UniProt P37231); assay: qHTS assay to identify small molecule agonists of the peroxisome proliferator-activated receptor gamma (PPARg) signaling pathway (AID 743094; active = well fitted activation curve with a large enough effect in the signal ratio in the repeat runs, not every such curve was filed as active; inconclusive = weak or mixed curves, or effect the other way; inactive = no such curve, though single readings can be large or run the other way; the % refers to the signal ratio)
Chain of Peroxisome proliferator-activated receptor gamma (Homo sapiens) (P37231 whole entry, looked up): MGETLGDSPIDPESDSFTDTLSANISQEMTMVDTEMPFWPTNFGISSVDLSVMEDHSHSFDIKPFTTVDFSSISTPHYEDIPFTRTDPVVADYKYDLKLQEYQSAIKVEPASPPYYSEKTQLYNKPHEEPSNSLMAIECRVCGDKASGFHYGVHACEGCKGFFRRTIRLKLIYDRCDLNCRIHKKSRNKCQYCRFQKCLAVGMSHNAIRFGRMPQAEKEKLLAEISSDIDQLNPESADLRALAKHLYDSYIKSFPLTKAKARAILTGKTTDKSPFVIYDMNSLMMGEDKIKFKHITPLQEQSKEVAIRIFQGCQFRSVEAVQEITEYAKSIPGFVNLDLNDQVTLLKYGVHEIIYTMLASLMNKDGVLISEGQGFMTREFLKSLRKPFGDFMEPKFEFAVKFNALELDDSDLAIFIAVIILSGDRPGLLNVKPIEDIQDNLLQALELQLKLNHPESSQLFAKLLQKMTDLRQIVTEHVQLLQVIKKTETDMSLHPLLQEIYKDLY
How it was run: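 Agonism was assessed in a beta-lactamase reporter system, HEK293H cells with a stably integrated UAS-bla construct under PPARg control; the 17 h treatment at 37C preceded a 1 h room-temperature FRET substrate read.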

[14] = target: Peroxisome proliferator-activated receptor gamma (Homo sapiens) (UniProt P37231); assay: qHTS assay to identify small molecule antagonists of the peroxisome proliferator-activated receptor gamma (PPARg) signaling pathway (AID 743191; calls by dose curve; also: series mostly up to about 63 µM; nearly all actives have a fitted effect of over 30% in size)
How it was run: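 GeneBLAzer PPARg UAS-bla HEK293H cells, 5 h post-plating, exposed to compounds 17 h at 37C. LiveBLAzer B/G FRET substrate added for 1 h at room temperature; beta-lactamase reporter read by fluorescence intensity.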

[15] = qHTS assay to identify small molecule antagonists of the peroxisome proliferator-activated receptor gamma (PPARg) signaling pathway - cell viability counter screen (AID 743194); also: nearly all actives have a fitted effect of over 55% in size
How it was run: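 Cytotoxicity counter screen in PPARg-bla HEK293H cells, same wells as reporter assay. Compounds plus 50 nM rosiglitazone (final) for 17 h at 37 C, then viability read by CellTiter-Glo luminescence.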

[16] = qHTS assay for small molecule agonists of the antioxidant response element (ARE) signaling pathway (AID 743202; active = well fitted activation curve with a large enough effect in the signal ratio in the repeat runs, not every such curve was filed as active; inconclusive = weak or mixed curves, or effect the other way; inactive = no such curve, though single readings can be large or run the other way; the % refers to the signal ratio; also: potency is read from the fitted curve at half-maximal effect)
How it was run: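 HepG2 ARE-bla cells; 16 h treatment at 37 C; FRET-based beta-lactamase fluorescence read after 2 h substrate incubation at room temperature.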

[17] = qHTS assay for small molecule agonists of the antioxidant response element (ARE) signaling pathway - cell viability counter screen (AID 743203; calls by dose curve; also: nearly all actives have a fitted effect of over 55% in size)
How it was run: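 ATP content via CellTiter-Glo luminescence served as the viability measure. Cells: ARE-bla HepG2, 2,000 per well. Exposure: 16 hrs, 37C/5% CO2.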

[18] = qHTS assay for small molecule activators of the heat shock response signaling pathway - cell viability counter screen (AID 743209); also: nearly all actives have a fitted effect of over 50% in size; also: potency is read from the fitted curve at half-maximal effect
How it was run: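 Compounds dissolved in DMSO were added to overnight-plated HSE-bla HeLa cells and left 5 h at 37 C. Cell viability was quantified by luminescence using CellTiter-Glo.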

[19] = qHTS assay to identify small molecule antagonists of the thyroid receptor (TR) signaling pathway (AID 743065); also: nearly all actives have a fitted effect of over 55% in size; also: potency is read from the fitted curve at half-maximal effect
How it was run: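 GH3.TRE-Luc rat pituitary cells (two TREs driving luciferase) were dosed with compound, then stimulated with 1 nM T3 (final) for 23.5 h at 37 C. ONE-Glo luminescence was the read-out, with CellTiter-Fluor fluorescence as the cytotoxicity counter-screen.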

[20] = qHTS assay for small molecule activators of the heat shock response signaling pathway (AID 743210; active = well fitted activation curve with a large enough effect in the signal ratio in the repeat runs, with a control signal flat, not every such curve was filed as active; inconclusive = weak or mixed curves; the % refers to the signal ratio;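 also: HeLa cells with beta-lactamase reporter driven by heat shock elements; series mostly up to about 63 µM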)
How it was run: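 Following overnight attachment, HSE-bla HeLa cells received test compounds for 5 h at 37 C; beta-lactamase activity was then detected via FRET substrate fluorescence.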

CCOC(=O)[C@H](CCc1ccccc1)N[C@@H](C)C(=O)N1Cc2ccccc2C[C@H]1C(=O)O
Potency [1]: inactive
outcome [2]: inactive
Potency [3]: inactive
Potency [4]: inactive
Potency [5]: inactive
Potency [6]: inactive
Potency [7]: inactive
Potency [8]: inactive
Potency [9]: inactive
Potency [10]: inactive
Potency [11]: 6.16 µM (active)
Potency [12]: inactive
outcome [13]: inactive
Potency [14]: inactive
Potency [15]: inactive
Potency [16]: inactive
Potency [17]: inactive
Potency [18]: inactive

C=C(C)C(=O)OCC(CC)(COC(=O)C(=C)C)COC(=O)C(=C)C
Potency [1]: inactive
Potency [19]: inactive
outcome [2]: inactive
Potency [8]: inactive
Potency [9]: inactive
Potency [10]: inactive
Potency [11]: inactive
Potency [12]: inactive
outcome [13]: inactive
Potency [14]: inactive
Potency [15]: inactive
Potency [16]: inactive
Potency [17]: inactive
Potency [18]: 12.1 µM (active)

CN(CCOc1ccc(CC2SC(=O)NC2=O)cc1)c1ccccn1 (stereo unspecified)
Potency [1]: inactive
outcome [2]: inactive
Potency [3]: inactive
Potency [4]: inactive
Potency [5]: inactive
Potency [6]: inactive
Potency [7]: inactive
Potency [8]: inactive
Potency [11]: inactive
Potency [12]: inactive
Potency [15]: inactive
Potency [16]: 21.6 µM (active) and inactive
Potency [17]: inactive
Potency [18]: inactive

CC1=C(/C=C/C(C)=C/C=C/C(C)=C/CO)C(C)(C)CCC1
Potency [1]: inactive
outcome [2]: inactive
Potency [3]: inactive
Potency [4]: inactive
Potency [5]: 8.49 µM [inconclusive] (active) and inactive
Potency [6]: 944 nM (active) and inactive
Potency [7]: 15 µM (active) and 7.79 µM (active) and inactive
Potency [8]: inactive
Potency [9]: inactive and 28.8 µM (active)
Potency [10]: inactive and 72.3 µM (active)
Potency [11]: inactive
Potency [12]: inactive
outcome [13]: inactive
Potency [15]: inactive
Potency [16]: 61.9 µM (active) and 57.4 µM (active)
Potency [17]: inactive
Potency [18]: inactive

CC(=O)CCc1ccccc1
Potency [1]: inactive
Potency [19]: inactive
outcome [2]: inactive
Potency [4]: inactive
Potency [8]: inactive
Potency [9]: inactive
Potency [10]: inactive
Potency [12]: inactive
outcome [13]: inactive
Potency [14]: inactive
Potency [15]: inactive
Potency [16]: inactive
Potency [17]: inactive
Potency [18]: inactive
outcome [20]: inactive

CC(C)n1c(/C=C/[C@@H](O)C[C@@H](O)CC(=O)O)c(-c2ccc(F)cc2)c2ccccc21
Potency [1]: inactive
Potency [19]: 13.3 µM (active) and 21.7 µM (active)
outcome [2]: inactive
Potency [4]: inactive
Potency [8]: inactive
Potency [10]: inactive
Potency [11]: 15 µM (active)
Potency [12]: inactive
Potency [15]: inactive
Potency [16]: inactive
Potency [17]: inactive
Potency [18]: inactive

NS(=O)(=O)c1cc2c(cc1Cl)NC=NS2(=O)=O
Potency [1]: inactive
outcome [2]: inactive
Potency [3]: inactive
Potency [5]: inactive
Potency [6]: inactive
Potency [7]: inactive
Potency [8]: inactive
Potency [9]: inactive
Potency [10]: inactive
Potency [11]: inactive
Potency [12]: inactive
outcome [13]: inactive
Potency [14]: inactive
Potency [15]: inactive
Potency [16]: inactive
Potency [17]: inactive
Potency [18]: inactive
outcome [20]: inactive

Cc1cc(NS(=O)(=O)c2ccc(N)cc2)no1
Potency [1]: inactive
outcome [2]: inactive
Potency [4]: inactive
Potency [8]: inactive
Potency [10]: inactive
Potency [12]: inactive
Potency [15]: inactive
Potency [16]: inactive
Potency [17]: inactive
Potency [18]: inactive

CCCCC(CC)C(=O)OCCOCCOCCOC(=O)C(CC)CCCC (stereo unspecified)
Potency [19]: inactive
outcome [2]: inactive
Potency [3]: inactive
Potency [4]: inactive
Potency [5]: inactive
Potency [6]: inactive
Potency [7]: inactive
Potency [8]: inactive
Potency [9]: inactive
Potency [10]: inactive
Potency [12]: inactive
outcome [13]: inactive
Potency [14]: inactive
Potency [15]: inactive
Potency [16]: inactive
Potency [17]: inactive
Potency [18]: inactive
outcome [20]: inactive

Nc1nc2ncc(CNc3ccc(C(=O)N[C@@H](CCC(=O)O)C(=O)O)cc3)nc2c(=O)[nH]1
Potency [4]: inactive
Potency [8]: inactive
Potency [9]: inactive
Potency [10]: inactive
Potency [11]: inactive
Potency [12]: inactive
outcome [13]: inactive
Potency [15]: inactive
Potency [16]: inactive
Potency [17]: inactive
Potency [18]: inactive
outcome [20]: inactive

CCCCCCCCCCC=CC1CC(=O)OC1=O (stereo unspecified)
Potency [1]: inactive
outcome [2]: inactive
Potency [4]: inactive
Potency [8]: inactive
Potency [12]: inactive
Potency [15]: inactive
Potency [17]: inactive
Potency [18]: inactive

Cc1cc(Cc2ccc(N)c(C)c2)ccc1N
Potency [1]: inactive
outcome [2]: inactive
Potency [4]: inactive
Potency [8]: inactive
Potency [12]: inactive
Potency [15]: inactive
Potency [16]: inactive
Potency [17]: inactive
Potency [18]: inactive
outcome [20]: inactive

Oc1ccc(OCc2ccccc2)cc1
Potency [1]: 9.02 µM (active)
Potency [3]: inactive
Potency [4]: inactive
Potency [5]: 11.4 µM [activator] (active) and 53.8 µM [inconclusive] (active)
Potency [6]: 8.04 µM (active) and 9.48 µM (active)
Potency [8]: inactive
Potency [9]: inactive
Potency [10]: inactive
Potency [11]: inactive
Potency [12]: inactive
Potency [15]: inactive
Potency [16]: 21.2 µM (active) and inactive
Potency [17]: inactive
Potency [18]: inactive
outcome [20]: inactive

CCCCCC/C=C/CCCCCCCC(=O)O
Potency [3]: inactive
Potency [4]: inactive
Potency [5]: inactive
Potency [6]: 30.7 µM (active) and inactive
Potency [7]: inactive
Potency [8]: inactive
Potency [9]: inactive
Potency [10]: inactive
Potency [11]: inactive
Potency [12]: inactive
outcome [13]: inactive
Potency [15]: inactive
Potency [16]: inactive
Potency [17]: inactive
Potency [18]: inactive
outcome [20]: inactive

Cc1ccc(C(=O)O)o1
Potency [1]: inactive
outcome [2]: inactive
Potency [4]: inactive
Potency [8]: inactive
Potency [9]: inactive
Potency [10]: inactive
Potency [11]: inactive
Potency [12]: inactive
outcome [13]: inactive
Potency [14]: inactive
Potency [15]: inactive
Potency [17]: inactive
Potency [18]: inactive
outcome [20]: inactive
